Screening data deposited in PubChem BioAssay by ICCB-Longwood Screening Facility, Harvard Medical School.
This excerpt belongs to a sample that is enriched for hits.
VACV E9 pol inh: inhibitors of vaccinia virus processive DNA synthesis (E9 polymerase) | in vitro processive DNA synthesis, absorbance read-out; stronger effect = lower value | normalized absorbance, % (concentration not given with the values) | actives 0.94% (n = 46,000); in the data active = normalized absorbance mostly below about 85%, no sharp cut-off; inactive = mostly above about 86%
An asterisk follows results filed as active.

Nc1sc2c(c1C(=O)c1ccccc1)CCCC2 was read as VACV E9 pol inh 101.
For OC(CN(Cc1ccccc1)Cc1ccccc1)Cn1c2ccccc2c2ccccc21 (centres undefined) the results were VACV E9 pol inh 101.
For N#CCC(=O)Nc1ccco1 the results were VACV E9 pol inh 102.
`O=C(NCCN1CCCC1)C1=Cc2sc3c(c2CS1)CCCC3` gave VACV E9 pol inh 74*.
`NC(=O)c1ccccc1NC(=O)COC(=O)CC1CCCC1` gave VACV E9 pol inh 99.
For C1CCN(C2=NCCS2)CC1 the results were VACV E9 pol inh 99.
`NC(=O)c1cc[n+](CC2=C(C(=O)O)N3C(=O)C(NC(=O)C(c4ccccc4)S(=O)(=O)[O-])C3SC2)cc1` (centres undefined) gave VACV E9 pol inh 83*.
Cc1ccc(-n2nc(C)c(C3=CCCCC3)c2N)cc1 was read as VACV E9 pol inh 102.
`Cc1ccc(NC(=O)CC(NCc2cccnc2)C(=O)O)cc1C` (centres undefined) gave VACV E9 pol inh 84.
`CN(C)/C=C/C(=N)SCc1c(F)cccc1Cl` gave VACV E9 pol inh 75*.
O=C(COc1ccccc1)Nc1ccc(C(O)(C(F)(F)F)C(F)(F)F)cc1 was read as VACV E9 pol inh 110.
COc1cccc(C(=O)Nc2nc3ccc(F)cc3s2)c1 was read as VACV E9 pol inh 99.
Cc1c(N=c2scc(-c3ccccc3)n2-c2ccccc2)c(=O)n(-c2ccccc2)n1C was read as VACV E9 pol inh 100.
For O=C(COc1cc(O)c2c(=O)cc(-c3ccccc3)oc2c1)c1ccccc1 the results were VACV E9 pol inh 100.
For CCCCC1(C(=O)OCC)CC(C)(c2csc(N)n2)OC1=O (centres undefined) the results were VACV E9 pol inh 102.
For CCCCC1=NN(C(=O)C2CC2)C(O)(C(F)(F)F)C1 (centres undefined) the results were VACV E9 pol inh 100.
`CCN(CC)c1ccc(C=C2C(=O)N(C)C(=O)N(C)C2=O)c(OCc2ccc(Cl)cc2Cl)c1` gave VACV E9 pol inh 104.
CCOC(=O)c1cnc2c(ccc3ccccc32)c1NC1CC(C)(C)NC(C)(C)C1 was read as VACV E9 pol inh 58*.
For CC(C)c1ccccc1NC(=O)COC(=O)Cc1ccccc1F the results were VACV E9 pol inh 101.
Screening CN1C(=O)/C(=C\c2ccccc2)Sc2ccc(C(=O)NC3CCCCC3)cc21 returned VACV E9 pol inh 81.
`O=C(O)CNC(=O)COc1ccc(-c2ccccc2)cc1` gave VACV E9 pol inh 85.
`CCn1c(=O)cc(OCC(=O)N2CCCCC2C)c2ccccc21` (centres undefined) gave VACV E9 pol inh 104.
`Cc1nn(-c2ccccc2)c(OC(=O)c2cccs2)c1Sc1ccccc1` gave VACV E9 pol inh 101.
`CC(C)(C)OC(=O)N1CCCN(C(=O)Nc2ccc(F)cc2F)CC1` gave VACV E9 pol inh 107.
Screening Cc1ccc(CC2SC(=O)NC2=O)cc1Cl (centres undefined) returned VACV E9 pol inh 81.
For O=C1NC(=S)N/C1=C\c1ccco1 the results were VACV E9 pol inh 100.
`N#Cc1ccsc1NC(=O)c1ccc2ncsc2c1` gave VACV E9 pol inh 108.
Screening NC(=O)COc1cccc(/C=C2/CC/C(=C\c3cccc(OCC(N)=O)c3)C2=O)c1 returned VACV E9 pol inh 100.
For CC(C)C(=O)N(c1ccccc1)C1C=CS(=O)(=O)C1 (centres undefined) the results were VACV E9 pol inh 100.
For CC1CCCC(C)N1C(=O)Cn1cc(/C=C2/C(=O)N(C)c3ccccc32)c2ccccc21 (centres undefined) the results were VACV E9 pol inh 122.
`NCCCc1nc2cc3sc(CCCN)nc3cc2s1` gave VACV E9 pol inh 60*.
O=C(NN1C(=O)CSC1=S)c1ccccc1 was read as VACV E9 pol inh 100.
N#Cc1ccc(-c2csc(NC(=O)CCc3ccccc3)n2)cc1 was read as VACV E9 pol inh 101.
`COc1cc2c(cc1OC)C(c1ccccc1)CC(=O)N2` (centres undefined) gave VACV E9 pol inh 85.
`Cc1cc(N)c2ccccc2[n+]1CCCCCCCCCC[n+]1c(C)cc(N)c2ccccc21` gave VACV E9 pol inh 35*.
`Cc1cc(C(F)(F)Cl)nc(-c2ccccc2)n1` gave VACV E9 pol inh 118.
For COc1ccc2c(c1OC)CN(C)CCc1cc3c(cc1C(O)C2)OCO3 (centres undefined) the results were VACV E9 pol inh 110.
Screening O=C(NO)c1cccc2c1-c1ccccc1/C2=N/O returned VACV E9 pol inh 73.
Cc1ccn2c(CO)c(-c3ccccc3)nc2c1 was read as VACV E9 pol inh 112.
`CCOC(=O)c1ccc(NC(=O)c2ccc(Cl)cc2)cc1` gave VACV E9 pol inh 99.
Screening Cc1ccc(NN)cc1 returned VACV E9 pol inh 65*.
CC(=O)Nc1ccc2c(c1)C1C=CCC1C(c1cccc(Cl)c1Cl)N2 (centres undefined) was read as VACV E9 pol inh 100.
`O=C(O)c1ccccc1SC/C=C/c1ccccc1` gave VACV E9 pol inh 83*.
`CC(=O)N[C@@H](Cc1c[nH]c2ccccc12)C(=O)O` gave VACV E9 pol inh 100.
`O=C(O)/C=C\C(=O)N1CCN(c2nc(-c3ccccc3)ns2)CC1` gave VACV E9 pol inh 95.
C=C1c2c(Cl)ccc(O)c2C(O)=C2C(=O)[C@]3(O)C(O)=C(C(N)=O)C(=O)[C@@H](N(C)C)[C@@H]3[C@@H](O)[C@H]12 was read as VACV E9 pol inh 101.
For CC(C)N(Cc1nc(-c2ccccc2)no1)C(=O)C1CCCCC1 the results were VACV E9 pol inh 99.
`O=C1Nc2ccccc2/C1=C\c1cn(CC(=O)N2CCCC2)c2ccccc12` gave VACV E9 pol inh 93.
Cc1ccc(-c2cc(C(=O)N3CCC(C(N)=O)CC3)c3ccccc3n2)cc1 was read as VACV E9 pol inh 98.
For CN(C)c1ccc(C(=O)OCC(=O)NC2CC2)cc1 the results were VACV E9 pol inh 107.
`Nc1nonc1C(=O)NCc1ccco1` gave VACV E9 pol inh 100.
`Nc1nccc(-c2ccccc2OCc2ccc(Cl)cc2)n1` gave VACV E9 pol inh 99.
`Clc1cccc(-n2cc(-c3ccccc3)c3c(NCC4CCCO4)ncnc32)c1` (centres undefined) gave VACV E9 pol inh 102.
`C[n+]1ccc(/C=C/c2ccccc2O)c2ccccc21` gave VACV E9 pol inh 100.
`NNC(=O)c1cc(=S)nc[nH]1` gave VACV E9 pol inh 106.
Cc1ccc(S(=O)(=O)N2CCC(N(C)CCC(C)C)CC2)cc1 was read as VACV E9 pol inh 110.
For Cc1ccccc1NC(=O)OC1CN2CCC1CC2 (centres undefined) the results were VACV E9 pol inh 123.
Screening O=C(Sc1ccc(Cl)cc1)c1ccc(-c2cccs2)s1 returned VACV E9 pol inh 99.
Cc1ccc(C2c3c(n[nH]c3C)C(=O)N2c2ccc(C)cc2)cc1 (centres undefined) was read as VACV E9 pol inh 103.
For CCN(CC)CCOC(=O)C(c1ccccc1)c1ccccc1 the results were VACV E9 pol inh 103.
N#Cc1c(-n2cccc2)sc2c1CCCC2 was read as VACV E9 pol inh 104.
For O=C(O)Cn1c2c(c3ccccc31)CSc1ccc(Cl)cc1-2 the results were VACV E9 pol inh 71*.
`Cc1c(C(=O)O)cc(-c2ccccc2)n1CCSCc1c(F)cccc1Cl` gave VACV E9 pol inh 82*.
COc1ccc(CNc2ccccn2)cc1OC was read as VACV E9 pol inh 99.
O=C(CC(C(=O)O)N1CCN(c2cccc(Cl)c2)CC1)c1ccc(C2CCCCC2)cc1 (centres undefined) was read as VACV E9 pol inh 92.
For O=C(O)c1cccc(-c2ccc(/C=C3/SC(=O)N(c4ccccc4)C3=O)o2)c1 the results were VACV E9 pol inh 95.
